Compounds with a hit are over-represented: about 1.5% of the library has one in this group of screens.
USP1-UAF1 inh – USP1/UAF1 (human) deubiquitinase inhibition; O94782; recombinant USP1/UAF1, Ub-Rhodamine cleavage fluorescence; Potency, µM (doses to about 57.1 µM), for the others: at the highest dose activity change, negative = inhibition, hits mostly inhibitors; 390,000 compounds, 0.23% hits; AID 743255; also: potency is read from the fitted curve at half-maximal effect; nearly all actives have a fitted effect of over 60% in size
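High-throughput fluorogenic screen: 1nM USP1/UAF1 complex, Ub-Rho substrate 150nM final, 50mM HEPES pH 7.8 with 0.5mM EDTA, 0.1 mg/ml BSA, 1mM TCEP and 0.01% Tween-20.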
TrxR1 substrate – rat thioredoxin reductase 1 substrate activity; 390,000 compounds, 0.01% hits; Potency, µM (series often up to 114 µM), for inactives: at the top dose activity change, negative = substrate turnover; purified TrxR1 substrate turnover, NADPH consumption readout; O89049; also: potency is read from the fitted curve at half-maximal effect; nearly all actives have a fitted effect of over 50% in size
Target sequence (O89049 whole entry, looked up): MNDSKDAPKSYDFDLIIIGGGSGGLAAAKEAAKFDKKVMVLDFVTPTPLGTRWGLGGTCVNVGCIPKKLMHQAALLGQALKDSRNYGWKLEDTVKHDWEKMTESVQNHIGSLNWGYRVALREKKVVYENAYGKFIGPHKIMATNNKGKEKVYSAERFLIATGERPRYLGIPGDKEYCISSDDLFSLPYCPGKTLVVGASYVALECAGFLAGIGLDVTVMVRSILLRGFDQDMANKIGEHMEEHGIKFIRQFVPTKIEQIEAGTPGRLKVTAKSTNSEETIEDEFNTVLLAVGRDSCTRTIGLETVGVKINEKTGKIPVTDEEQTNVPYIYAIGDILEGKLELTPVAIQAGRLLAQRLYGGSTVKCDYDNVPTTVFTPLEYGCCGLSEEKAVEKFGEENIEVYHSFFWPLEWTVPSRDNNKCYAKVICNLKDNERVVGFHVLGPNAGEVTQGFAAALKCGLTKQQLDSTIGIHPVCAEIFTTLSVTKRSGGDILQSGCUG
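Rat TrxR1, dispensed at 90 nM, was prereduced with 400 uM NADPH (final) for 5 min at ~22 deg C, then incubated with compound 15 min before 400 uM selenite. A first-read NADPH fluorescence drop versus no-compound background flagged substrates.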
GALK inh – blocks human galactokinase activity; Potency, µM (top dose mostly 57.5 µM), inactives show at the top dose activity change, negative = inhibition, usual class: inhibitors; AID 1868; 270,000 compounds, 0.007% hits; Purified GALK, Kinase-Glo residual ATP luminescence; P51570; also: potency is read from the fitted curve at half-maximal effect
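5 nM enzyme, 35 uM ATP, 100 uM galactose, 20 mM HEPES pH8.0, 5 mM MgCl2; 1 h RT; residual ATP by Kinase-Glo Plus luminescence, qHTS format.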
Coupling enz – inhibits coupling enzyme system, counter-screen for aldolase hits. coupling enzyme system counterscreen, AmpLite Red fluorescence. activity change, negative = inhibition, % at 58.2 µM, hits read low. 290,000 compounds, 0.67% hits; in the data active = activity change below about -30%
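First, compound is pin-transferred into glyceraldehyde-3-phosphate coupling-enzyme reagent at 57.5 uM final and held 10 min at RT. Next, substrate, coupling system and AmpLite Red are added. After 20 min RT, fluorescence (525/598 nm) is read.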
rTrxR1 inhibitor – inhibitors of rat thioredoxin reductase 1 | recombinant rTrxR1, NADPH fluorescence consumption, selenite substrate | Potency, µM (titrated, usually from 114 µM), for the others: top-dose activity change, negative = inhibition, hits mostly inhibitors | 390,000 compounds, 1% hits; also: potency is read from the fitted curve at half-maximal effect; nearly all actives have a fitted effect of over 65% in size
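Rat TrxR1 (90 nM in the dispensed reagent) was pre-reduced with 400 uM NADPH for 5 min at room temperature, then incubated with compound for 15 min. After 400 uM selenite was added, NADPH fluorescence (Ex 340/Em 450 nm) was followed for 8 min.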
* = called active by the depositor; ! = not active in a repeat; [ ] = remark or other dose. Unless noted, calls follow the shape of the dose curve; as a rule, active = well fitted curve in the direction sought with a large enough effect; inconclusive = small, poorly fitted or top-dose-only effect, or another doubt; inactive = no such curve, though single readings can be large; an effect the other way counts as inactive or inconclusive. % is scaled to controls: 0 for no effect and ±100 for the full control effect.

`COc1ccccc1NC(C)C(=O)c1c(C)[nH]c2ccccc12` (stereo not given) gave TrxR1 substrate -4% and rTrxR1 inhibitor -1%.
Cc1cc(NS(=O)(=O)c2ccc(C(C)C)cc2)no1 was read as USP1-UAF1 inh -15%, TrxR1 substrate -2%, GALK inh 5%, Coupling enz 3 and rTrxR1 inhibitor 11%.
`CCOC(=O)c1c(C)oc2c1c1c(c3ccccc32)OCN(Cc2cccnc2)C1` gave USP1-UAF1 inh -24%, TrxR1 substrate 2%, GALK inh 0%, Coupling enz -57* and rTrxR1 inhibitor 1.4µM*.
COc1ccccc1/C=C/c1nc2ccccc2s1 was read as TrxR1 substrate -7% and rTrxR1 inhibitor -12%.
c1ccc2c(c1)sc[n+]2CCC1CCCCC1 was read as TrxR1 substrate 0% and rTrxR1 inhibitor -21%.
`CC(=O)Nc1ccc(S(=O)(=O)c2cc(O)ccc2O)cc1` gave USP1-UAF1 inh -8%, TrxR1 substrate -1%, GALK inh -1%, Coupling enz 1 and rTrxR1 inhibitor 18µM*.
COc1ccc(C(c2c(O)cc(C)n(Cc3ccco3)c2=O)N2CCN(c3ccccc3)CC2)cc1 (stereo not given) was read as USP1-UAF1 inh -12%, TrxR1 substrate 4%[57.1 µM] and rTrxR1 inhibitor 16µM*.
For COc1cc2oc(=O)c(CC(=O)N3CCCCC3)c(C)c2cc1OC the results were USP1-UAF1 inh -21%, TrxR1 substrate 782% and rTrxR1 inhibitor 16µM*.
Screening Cc1cc(C)c2[nH]c(=O)c(C(c3nnnn3C(C)(C)C)N3CCN(C(=O)c4ccco4)CC3)cc2c1 (stereo not given) returned USP1-UAF1 inh -6%, TrxR1 substrate 18%, GALK inh -2%, Coupling enz 0 and rTrxR1 inhibitor 16µM*.
For O=C(NC(NNc1ccc([N+](=O)[O-])cc1)(C(F)(F)F)C(F)(F)F)c1ccccc1Cl the results were USP1-UAF1 inh -18%, TrxR1 substrate -22%, GALK inh -2%, Coupling enz -2 and rTrxR1 inhibitor 3.2µM*.
Screening COc1ccc(S(=O)(=O)Nc2ccccc2)cc1 returned USP1-UAF1 inh 6%, TrxR1 substrate 7%[57.1 µM] and rTrxR1 inhibitor 15%[57.1 µM].
C=CCN1c2ccccc2[C@]23C[C@@H](C(=O)OC)N(C(=O)COCc4ccccc4)C2=NC(C(=O)OC)=C(C(=O)OC)[C@H]13 was read as Coupling enz 1.
Screening C=CC1=C2C=C(C3CC3)N(CCCOC(C)C)C=C2C(=O)C(C)(OC(=O)c2ccco2)C1=O (stereo not given) returned Coupling enz -32*.
COc1ccc(NC(=O)c2cc(-c3ccco3)nc3ccccc23)cn1 was read as USP1-UAF1 inh -14%, TrxR1 substrate 12% and rTrxR1 inhibitor 18µM*.
`O=C(O)COc1ccccc1C(Nc1cccnc1)c1cc(Cl)c2cccnc2c1O` (stereo not given) gave USP1-UAF1 inh inconclusive, TrxR1 substrate 1%[57.1 µM], GALK inh -1%, Coupling enz -27 and rTrxR1 inhibitor 0.56µM*.
COc1ccc(CN(C)C(=O)CCl)cc1 was read as USP1-UAF1 inh -8%, TrxR1 substrate 5%[57.1 µM], GALK inh 10%, Coupling enz 0 and rTrxR1 inhibitor inconclusive.
Cc1ccccc1CS(=O)(=O)c1ncc(Cl)c(C(=O)Nc2ccc(F)cc2)n1 was read as USP1-UAF1 inh -27%, TrxR1 substrate -3%, GALK inh 3% and rTrxR1 inhibitor 0%.
`Cc1ccc(S(=O)(=O)Nc2cccc3ccc[n+](C)c23)cc1` gave Coupling enz -8.
Screening CC[C@H](C)C(=O)O[C@H]1C[C@@H](C)C=C2C=C[C@H](C)[C@H](CC[C@@H]3C[C@@H](O)CC(=O)O3)[C@H]21 returned USP1-UAF1 inh -16%, TrxR1 substrate 3%, GALK inh -5%, Coupling enz -47* and rTrxR1 inhibitor 22%.
`O=C(Nc1cccc(S(=O)(=O)NC2=NCCC2)c1)c1cc(-c2ccco2)nc2ccccc12` gave USP1-UAF1 inh inconclusive, TrxR1 substrate 63%, GALK inh -3%, Coupling enz -4 and rTrxR1 inhibitor inconclusive.
Screening Cc1ccc(C(=O)NCC(=O)OCC(=O)c2ccc3ccccc3c2)cc1 returned TrxR1 substrate 9% and rTrxR1 inhibitor 16%.
For Cc1noc(NS(=O)(=O)c2ccc(NC(=O)c3ccoc3C)cc2)c1C the results were USP1-UAF1 inh -11%, TrxR1 substrate -6%, GALK inh 0%, Coupling enz 13 and rTrxR1 inhibitor 28µM*.
For O=C(C[n+]1ccccc1Br)c1ccc(F)cc1 the results were TrxR1 substrate -2%[0.0914 µM] and rTrxR1 inhibitor -21%.
O=C(CCS(=O)(=O)c1ccccc1)N(Cc1cccnc1)c1nc2ccc(F)cc2s1 was read as USP1-UAF1 inh -25%, TrxR1 substrate 1%[57.1 µM] and rTrxR1 inhibitor 3.2µM*.
`CC1(C)S[C@@H]2[C@H](NC(=O)COc3ccccc3)C(=O)N2[C@@H]1C(=O)OCc1cccc2cccnc12` gave TrxR1 substrate 3% and rTrxR1 inhibitor 15%.
COc1cc(/C=C2/C=Cc3ccccc32)ccc1N(C)C was read as TrxR1 substrate -10% and rTrxR1 inhibitor inconclusive.
For O=C1C=CC(=O)N1Cc1ccccc1 the results were USP1-UAF1 inh 8%, TrxR1 substrate 3%, Coupling enz 5 and rTrxR1 inhibitor 0.4µM*.
COc1ccc(-c2nnc3ccc(SC(C)C)nn23)cc1OC was read as TrxR1 substrate -7% and rTrxR1 inhibitor 6%.
Screening C[C@H](NC(=O)CNC(=O)[C@@H](NC(=O)[C@H](Cc1ccccc1)NC(=O)CNC(=O)CNC(=O)[C@@H](N)Cc1ccccc1)[C@@H](C)O)C(=O)N[C@@H](CCCN=C(N)N)C(=O)N[C@@H](CCCCN)C(=O)N[C@@H](CO)C(=O)N[C@@H](C)C(=O)N[C@@H](CCCN=C(N)N)C(=O)N[C@@H](CCCCN)C(N)=O returned Coupling enz -1.
